From PubChem BioAssay (NCATS)
Records with an inconclusive call do not appear. Calls of active or inactive are those of the source. Unless noted, calls follow the shape of the dose curve; as a rule, active = well fitted curve in the direction sought with a large enough effect; inconclusive = small, poorly fitted or top-dose-only effect, or another doubt; inactive = no such curve, though single readings can be large or run the other way.

Assay: qHTS Assay for Identifying Gametocytocidal Compounds (AID 743244); also: potency is read from the fitted curve at half-maximal effect;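 as to max response: % is scaled to controls: 0 for no effect and ±100 for the full control effect; actives lower the fluorescent signal which means gametocytes are killed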
Details: P. falciparum 3D7 stage III-V gametocytes, alamarBlue, 72 h; max response: stronger effect = lower value
Method in brief: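 Late gametocytes (III–V), P. falciparum 3D7; 72 h drug, then 24 h alamarBlue; resazurin reduction read by fluorescence.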

SMILES	max response	Potency
NC1(c2ccccc2)CCCCC1	3.42% (inactive)	–
CC(C)C(Br)C(=O)NC(N)=O (stereo unspecified)	6.08% (inactive)	–
Clc1ccc(CO/N=C(\Cn2ccnc2)c2ccc(Cl)cc2Cl)c(Cl)c1	–	10 µM (active)
C[C@@H]1CC[C@H]2[C@@H](C)C(=O)O[C@@H]3O[C@@]4(C)CC[C@@H]1[C@]32OO4	–	0.132 µM (active)
CCN(Cc1ccc(Cl)nc1)/C(=C/[N+](=O)[O-])NC	8.58% (inactive)	–
Oc1ccc2[nH]cc(CCCCN3CC=C(c4ccccc4)CC3)c2c1	-6.56% (inactive)	–
CC(C)=CCN1CC[C@@]2(C)c3cc(O)ccc3C[C@@H]1[C@@H]2C	-13.8% (inactive)	–
CN1C[C@H](C(=O)N[C@]2(C)O[C@@]3(O)[C@@H]4CCCN4C(=O)[C@H](Cc4ccccc4)N3C2=O)C[C@@H]2c3cccc4[nH]cc(c34)C[C@H]21	–	2.35 µM (active)
COc1ccc(CN2CCNCC2)c(OC)c1OC	-9.77% (inactive)	–
Clc1ccc(CSC(Cn2ccnc2)c2ccc(Cl)cc2Cl)cc1 (stereo unspecified)	–	3.98 µM (active)
CCN(CC)CCCN(c1ccccc1)C1Cc2ccccc2C1	–	8.91 µM (active)
CCCC(C)C1(CC)C(=O)N=C(S)NC1=O (stereo unspecified)	6.11% (inactive)	–
C[C@@H]1CN(C2CCC(C#N)(c3ccc(F)cc3)CC2)CC[C@]1(C(=O)O)c1ccccc1 (stereo partly specified)	-3.29% (inactive)	–
CN(C)CCc1c[nH]c2ccccc12	16.8% (inactive)	–
Cc1ncc2n1-c1ccc(Cl)cc1C(c1ccccc1F)=NC2	-2.43% (inactive)	–
CC(C)[N+](C)(CCC(C(N)=O)(c1ccccc1)c1ccccc1)C(C)C	0.0209% (inactive)	–

SMILES	max response	Potency
CC(C)=C[C@@H]1[C@@H](C(=O)OCc2coc(Cc3ccccc3)c2)C1(C)C	-1.71% (inactive)	–
CC(Cc1ccccc1)NCc1ccccc1Cl (stereo unspecified)	9% (inactive)	–
COc1cc(CC(C)N)cc2c1OCO2 (stereo unspecified)	-6.22% (inactive)	–
CCC1(c2cnc[nH]2)Cc2ccccc2C1	-21.2% (inactive)	–
C[N+]1(CCC(C(N)=O)(c2ccccc2)c2ccccc2)CCCCC1	-5.02% (inactive)	–
OC(O)C(Cl)(Cl)Cl	-5.08% (inactive)	–
CCCN(CCC)CCc1c[nH]c2ccccc12	-3.32% (inactive)	–
CCN(CC)C(C)C(=O)c1ccccc1 (stereo unspecified)	2.91% (inactive)	–
O=C(Nc1ccc(Cl)cc1)Nc1ccc(Cl)c(C(F)(F)F)c1	–	12.6 µM (active)
NC(N)=NN=C(/C=C/c1ccc([N+](=O)[O-])o1)/C=C/c1ccc([N+](=O)[O-])o1	–	7.94 µM (active)
c1cc2c(c(N3CCNCC3)c1)OCCO2	-8.91% (inactive)	–
C[C@]12C=CC(=O)C=C1CC[C@@H]1[C@@H]2CC[C@@]2(C)[C@H]1CC[C@]2(C)O	-4.85% (inactive)	–
CCCCCOc1ccc(C2SC(=O)NC2=O)cc1OCC (stereo unspecified)	38.7% (inactive)	–
CCN(CC)Cc1nccn1-c1ccc([N+](=O)[O-])cc1C(=O)c1ccccc1Cl	–	16.6 µM (active)
COc1ccc(OC)c(CC(C)N)c1 (stereo unspecified)	-18.6% (inactive)	–
Nc1ccc(N)cc1	-1.22% (inactive)	–

Assay: qHTS profiling of the MIPE4 collection as inhibitors of Plasmodium falciparum (3D7) proliferation (AID 743344; call rule not given here;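 also: scaled between DMSO vehicle wells and 0.29 µM artemisinin as full inhibition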)
Details: P. falciparum 3D7 in erythrocytes, SYBR Green DNA fluorescence, 72 h; at 28.5 µM (top of the series)
Method in brief: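 Parasite DNA was quantified by SYBR Green I fluorescence (ex 485, em 535 nm) after overnight lysis in saponin/Triton buffer at room temperature. Cultures at 0.3% parasitemia and 2.5% hematocrit were first exposed to compound for 72 h at 37 C; signals were normalised to artemisinin (0.29 uM) and vehicle wells.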

SMILES	parasite growth, % of DMSO control
Cc1cc(C(C)(C)C)cc(C)c1CC1=NCCN1	58.8%
C=CCc1cc(OC)c(O)c(C(=O)NCCO)c1	114%
CCCS(=O)c1ccc2nc(NC(=O)OC)[nH]c2c1 (stereo unspecified)	81.1%
NC(=O)Cc1cccc(C(=O)c2ccccc2)c1N	102%
